Test results published in the supplement of paper PMC11732987, “Enantioselective OTUD7B fragment discovery through chemoproteomics screening and high-throughput optimisation” (Communications Chemistry, 2025).

What was measured:
Assay in all cases: log2 ratio of Biotin-Ahx-Ub-VS probe labelling (fragment/DMSO); higher = less target engagement (more negative = stronger competition), active = hit call of the paper (q ≤ 0.05, log2 ratio ≤ -1)
Details in all cases: compound concentration: 200 uM; treatment time: 3 h
[1] = biological target: T1, OTUD6B (UniProt Q8N6M0)
T1 sequence (whole entry): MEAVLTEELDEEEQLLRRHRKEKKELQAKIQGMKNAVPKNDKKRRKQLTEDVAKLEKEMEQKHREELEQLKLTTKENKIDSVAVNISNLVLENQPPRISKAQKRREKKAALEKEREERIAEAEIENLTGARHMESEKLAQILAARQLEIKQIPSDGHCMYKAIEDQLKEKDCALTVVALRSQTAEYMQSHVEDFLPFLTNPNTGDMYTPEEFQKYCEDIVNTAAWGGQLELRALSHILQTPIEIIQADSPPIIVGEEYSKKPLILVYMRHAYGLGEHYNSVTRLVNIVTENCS
In short: (§1)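 Using Biotin-Ahx-Ub-VS at 0.5 µM final for 1 h, DUBs were labelled in HEK293T lysate (495 µg per sample) that had first been treated in triplicate with fragment at 200 µM or vehicle for 3 h. NeutrAvidin enrichment, LysC and trypsin digestion and diaPASEF LC-MS/MS followed. Spectronaut label-free quantities were global-median-normalised. Values are average log2 fragment/vehicle ratios by unpaired t-test, using proteins with ≥2 unique peptides.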

[2] = biological target: T2, OTUD7B (UniProt Q6GQQ9)
T2 sequence (whole entry): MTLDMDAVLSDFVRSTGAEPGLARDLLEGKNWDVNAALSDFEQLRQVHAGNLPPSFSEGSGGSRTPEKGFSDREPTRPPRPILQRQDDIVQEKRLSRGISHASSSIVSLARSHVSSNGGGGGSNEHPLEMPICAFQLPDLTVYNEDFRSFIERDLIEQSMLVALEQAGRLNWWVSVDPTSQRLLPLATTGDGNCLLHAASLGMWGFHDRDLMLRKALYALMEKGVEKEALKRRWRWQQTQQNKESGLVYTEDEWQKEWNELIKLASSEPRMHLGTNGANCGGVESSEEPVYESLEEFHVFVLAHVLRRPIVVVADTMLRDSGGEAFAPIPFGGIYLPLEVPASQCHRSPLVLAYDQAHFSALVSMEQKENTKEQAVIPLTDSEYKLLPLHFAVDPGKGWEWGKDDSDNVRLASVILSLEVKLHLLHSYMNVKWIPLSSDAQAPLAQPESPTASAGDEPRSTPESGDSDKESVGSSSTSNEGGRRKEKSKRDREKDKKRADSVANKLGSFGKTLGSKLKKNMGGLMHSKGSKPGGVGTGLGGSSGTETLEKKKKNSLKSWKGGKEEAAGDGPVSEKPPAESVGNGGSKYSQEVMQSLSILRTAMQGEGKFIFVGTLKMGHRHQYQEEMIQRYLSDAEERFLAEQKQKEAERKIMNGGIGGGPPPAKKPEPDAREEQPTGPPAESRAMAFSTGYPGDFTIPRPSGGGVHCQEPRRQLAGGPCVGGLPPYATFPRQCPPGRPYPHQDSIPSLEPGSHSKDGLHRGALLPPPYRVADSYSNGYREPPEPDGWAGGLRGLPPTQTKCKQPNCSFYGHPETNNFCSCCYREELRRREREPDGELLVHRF
In short: as §1

[3] = biological target: PRPF8 (UniProt Q6P2Q9)
In short: as §1

[4] = biological target: T3, PSMD7 (UniProt P51665)
T3 sequence (whole entry): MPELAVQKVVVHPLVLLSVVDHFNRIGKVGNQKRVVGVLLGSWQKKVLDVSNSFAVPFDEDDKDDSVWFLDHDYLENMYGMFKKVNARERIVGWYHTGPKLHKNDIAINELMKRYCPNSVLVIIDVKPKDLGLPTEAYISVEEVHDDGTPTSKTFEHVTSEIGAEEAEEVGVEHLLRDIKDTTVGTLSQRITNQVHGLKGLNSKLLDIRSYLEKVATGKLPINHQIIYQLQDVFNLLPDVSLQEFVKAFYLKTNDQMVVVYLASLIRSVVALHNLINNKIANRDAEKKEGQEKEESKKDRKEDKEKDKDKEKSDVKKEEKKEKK
In short: as §1

[5] = biological target: UCHL1 (UniProt P09936)
UCHL1, sequence (P09936 whole entry, looked up): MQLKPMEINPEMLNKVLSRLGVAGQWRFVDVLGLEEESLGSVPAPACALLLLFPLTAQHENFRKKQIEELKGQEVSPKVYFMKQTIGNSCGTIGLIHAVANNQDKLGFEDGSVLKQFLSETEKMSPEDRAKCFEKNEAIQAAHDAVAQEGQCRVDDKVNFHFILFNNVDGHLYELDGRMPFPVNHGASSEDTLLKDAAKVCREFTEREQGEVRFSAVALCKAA
In short: as §1

[6] = biological target: T4, UCHL3 (UniProt P15374)
T4 sequence (whole entry): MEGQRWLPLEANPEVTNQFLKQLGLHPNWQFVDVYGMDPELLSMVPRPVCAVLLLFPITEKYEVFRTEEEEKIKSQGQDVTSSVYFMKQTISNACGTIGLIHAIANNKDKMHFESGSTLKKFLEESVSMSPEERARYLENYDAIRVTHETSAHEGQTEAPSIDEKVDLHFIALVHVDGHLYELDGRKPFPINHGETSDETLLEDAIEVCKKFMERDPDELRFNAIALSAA
In short: as §1

[7] = biological target: T5, UCHL5 (UniProt Q9Y5K5)
T5 sequence (whole entry): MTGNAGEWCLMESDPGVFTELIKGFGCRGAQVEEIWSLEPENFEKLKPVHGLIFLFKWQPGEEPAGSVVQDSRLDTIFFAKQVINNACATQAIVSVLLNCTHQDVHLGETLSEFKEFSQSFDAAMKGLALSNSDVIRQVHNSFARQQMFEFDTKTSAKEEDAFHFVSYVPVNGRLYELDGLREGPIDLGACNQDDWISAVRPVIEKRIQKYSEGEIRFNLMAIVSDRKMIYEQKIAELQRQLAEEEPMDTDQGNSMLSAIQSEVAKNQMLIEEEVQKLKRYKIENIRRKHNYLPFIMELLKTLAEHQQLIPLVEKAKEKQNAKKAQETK
In short: as §1

[8] = biological target: USP10 (UniProt Q14694)
USP10, sequence (Q14694 whole entry): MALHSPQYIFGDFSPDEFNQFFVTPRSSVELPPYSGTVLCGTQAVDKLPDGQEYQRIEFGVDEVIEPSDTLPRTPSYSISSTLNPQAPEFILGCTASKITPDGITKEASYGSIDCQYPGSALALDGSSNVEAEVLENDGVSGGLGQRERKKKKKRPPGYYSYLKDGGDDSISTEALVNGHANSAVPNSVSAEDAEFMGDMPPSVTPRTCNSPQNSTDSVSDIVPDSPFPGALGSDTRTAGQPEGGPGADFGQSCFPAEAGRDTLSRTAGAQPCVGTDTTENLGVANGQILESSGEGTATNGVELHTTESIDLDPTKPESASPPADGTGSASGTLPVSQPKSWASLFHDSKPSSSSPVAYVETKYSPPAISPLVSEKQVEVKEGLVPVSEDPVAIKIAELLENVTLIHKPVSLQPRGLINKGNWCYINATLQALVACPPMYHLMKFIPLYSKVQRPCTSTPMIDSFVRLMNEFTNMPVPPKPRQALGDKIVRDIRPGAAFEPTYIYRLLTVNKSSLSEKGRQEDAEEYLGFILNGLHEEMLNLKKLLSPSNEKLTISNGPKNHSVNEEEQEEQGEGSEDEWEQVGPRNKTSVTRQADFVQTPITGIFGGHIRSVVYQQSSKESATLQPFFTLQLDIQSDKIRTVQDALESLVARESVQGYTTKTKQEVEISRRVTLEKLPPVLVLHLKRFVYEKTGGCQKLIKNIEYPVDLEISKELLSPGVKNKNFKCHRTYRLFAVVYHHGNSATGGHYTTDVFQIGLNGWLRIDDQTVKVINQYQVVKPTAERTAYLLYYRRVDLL
In short: as §1

[9] = biological target: T6, USP15 (UniProt Q9Y4E8)
T6 sequence (whole entry): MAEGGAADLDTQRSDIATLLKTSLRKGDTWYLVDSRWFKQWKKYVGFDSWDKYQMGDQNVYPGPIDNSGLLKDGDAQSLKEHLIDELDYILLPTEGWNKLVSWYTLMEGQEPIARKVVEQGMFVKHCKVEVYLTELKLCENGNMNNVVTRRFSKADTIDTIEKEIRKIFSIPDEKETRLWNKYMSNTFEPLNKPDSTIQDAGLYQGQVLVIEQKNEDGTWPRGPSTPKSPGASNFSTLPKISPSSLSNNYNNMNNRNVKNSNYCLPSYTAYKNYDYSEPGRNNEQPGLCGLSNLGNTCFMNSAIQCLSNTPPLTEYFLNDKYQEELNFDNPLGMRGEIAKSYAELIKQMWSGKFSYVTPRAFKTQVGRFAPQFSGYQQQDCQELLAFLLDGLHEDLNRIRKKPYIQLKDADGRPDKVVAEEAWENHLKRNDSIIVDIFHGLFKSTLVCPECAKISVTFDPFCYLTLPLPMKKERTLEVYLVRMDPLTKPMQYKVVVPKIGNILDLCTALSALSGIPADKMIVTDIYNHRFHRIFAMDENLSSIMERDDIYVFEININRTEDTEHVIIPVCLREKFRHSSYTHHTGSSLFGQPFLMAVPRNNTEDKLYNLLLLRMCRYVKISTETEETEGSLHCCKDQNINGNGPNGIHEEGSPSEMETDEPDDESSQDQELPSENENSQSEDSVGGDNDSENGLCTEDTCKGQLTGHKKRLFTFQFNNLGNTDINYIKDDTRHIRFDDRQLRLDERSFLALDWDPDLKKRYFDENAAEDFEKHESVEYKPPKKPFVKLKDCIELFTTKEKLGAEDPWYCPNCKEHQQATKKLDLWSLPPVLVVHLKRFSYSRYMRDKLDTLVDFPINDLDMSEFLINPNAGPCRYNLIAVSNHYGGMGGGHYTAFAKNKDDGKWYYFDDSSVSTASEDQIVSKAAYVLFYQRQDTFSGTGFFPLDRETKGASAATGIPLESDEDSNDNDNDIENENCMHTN
In short: as §1

[10] = biological target: USP16 (UniProt Q9Y5T5)
USP16, sequence (Q9Y5T5 whole entry, looked up): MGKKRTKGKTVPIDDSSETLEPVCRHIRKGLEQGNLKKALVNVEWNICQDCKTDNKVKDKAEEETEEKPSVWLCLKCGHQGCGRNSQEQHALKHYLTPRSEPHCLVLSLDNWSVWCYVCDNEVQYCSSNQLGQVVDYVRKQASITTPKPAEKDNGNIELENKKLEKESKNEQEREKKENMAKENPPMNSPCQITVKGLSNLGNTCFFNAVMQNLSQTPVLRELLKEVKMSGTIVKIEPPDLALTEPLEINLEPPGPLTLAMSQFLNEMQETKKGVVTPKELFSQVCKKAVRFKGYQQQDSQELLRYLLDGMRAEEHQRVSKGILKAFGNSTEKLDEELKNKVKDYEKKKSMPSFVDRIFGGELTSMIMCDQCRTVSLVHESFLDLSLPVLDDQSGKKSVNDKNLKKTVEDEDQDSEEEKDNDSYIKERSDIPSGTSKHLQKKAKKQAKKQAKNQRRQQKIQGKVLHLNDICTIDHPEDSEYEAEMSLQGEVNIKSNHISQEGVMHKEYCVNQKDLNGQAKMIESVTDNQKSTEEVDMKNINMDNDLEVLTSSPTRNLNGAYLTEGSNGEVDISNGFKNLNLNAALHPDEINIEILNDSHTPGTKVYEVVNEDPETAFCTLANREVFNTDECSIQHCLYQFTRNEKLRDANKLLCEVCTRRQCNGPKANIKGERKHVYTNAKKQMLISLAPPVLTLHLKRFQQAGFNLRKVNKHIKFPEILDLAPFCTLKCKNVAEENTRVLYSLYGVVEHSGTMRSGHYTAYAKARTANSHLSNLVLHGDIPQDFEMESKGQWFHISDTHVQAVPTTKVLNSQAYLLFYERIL
In short: as §1

Measured: log2 ratio of Biotin-Ahx-Ub-VS probe labelling

Cc1ccc(CN(CCO)C(=O)CCl)cc1
inactive: [1] -0.389 | [3] 0.0652 | [4] -0.47 | [6] 0.0861 | [7] -0.52 | [8] -0.0725 | [9] -0.384 | [10] 0.361
active: [2] -1.14 | [5] -1.56
